Sampled rows, rich in hits. Any-hit rate of the full collection: about 10%.
ALDH1A1 block: blocks purified human ALDH1A1 activity; hit rate 7.3% among 220,000; Purified ALDH1A1, NADH fluorescence, propionaldehyde substrate; P00352; Potency, µM (top dose mostly 75.3 µM), most hits filed as inhibitors; active = well fitted inhibition curve with a large enough effect, not every such curve was filed as active; inconclusive = small, poorly fitted or top-dose-only effect, or another doubt; inactive = no such curve, though single readings can be large or run the other way
aGal spleen mod: inhibits or activates alpha-galactosidase in human spleen homogenate; hit rate 0.008% among 240,000; P06280; human spleen homogenate, 4MU-alpha-Gal fluorescence, 40 min; Potency, µM (top dose mostly 80 µM), actives largely listed as inhibitors
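Human spleen homogenate (1 ug) as enzyme source, 4-methylumbelliferyl-alpha-D-galactopyranoside 1 mM final, citrate/phosphate pH 5.0 with 0.01% Tween-20. Compounds 40 min at 37C, NaOH/glycine stop; fluorescence Ex 365/Em 440, Hill-fit AC50.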
HPGD inh: HPGD (human) dehydrogenase inhibition | P15428 | purified HPGD, NADH fluorescence kinetic, PGE2 substrate | Potency, µM, actives largely listed as inhibitors | hit rate 4.3% among 150,000 | AID 894; active = well fitted inhibition curve with a large enough effect, not every such curve was filed as active; inconclusive = small, poorly fitted or top-dose-only effect, or another doubt; inactive = no such curve, though single readings can be large or run the other way
Target sequence (P15428 whole entry, looked up): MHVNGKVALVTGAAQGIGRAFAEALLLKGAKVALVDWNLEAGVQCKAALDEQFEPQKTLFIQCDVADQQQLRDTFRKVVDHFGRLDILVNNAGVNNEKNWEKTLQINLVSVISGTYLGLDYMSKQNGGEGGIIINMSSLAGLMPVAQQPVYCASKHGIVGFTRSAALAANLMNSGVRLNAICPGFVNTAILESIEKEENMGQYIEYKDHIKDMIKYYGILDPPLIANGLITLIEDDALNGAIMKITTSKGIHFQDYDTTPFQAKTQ
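20 nM HPGD preincubated 15 min at room temperature with compound in 50 mM Tris-HCl pH 8, 0.01% Tween 20. Started with 1 mM NAD+ and 30 uM prostaglandin E2; NADH fluorescence (360/450 nm) read 5 times over 30-s intervals, last minus first.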
GLA inh pH 4.5: alpha-galactosidase A (human) inhibition, pH 4.5 | P06280 | purified enzyme, 4-MU-alpha-Gal fluorescence, pH 4.5 | activity change, negative = inhibition, % at 105 µM | 230,000 tested, under 10 active
Target sequence (P06280 whole entry, looked up): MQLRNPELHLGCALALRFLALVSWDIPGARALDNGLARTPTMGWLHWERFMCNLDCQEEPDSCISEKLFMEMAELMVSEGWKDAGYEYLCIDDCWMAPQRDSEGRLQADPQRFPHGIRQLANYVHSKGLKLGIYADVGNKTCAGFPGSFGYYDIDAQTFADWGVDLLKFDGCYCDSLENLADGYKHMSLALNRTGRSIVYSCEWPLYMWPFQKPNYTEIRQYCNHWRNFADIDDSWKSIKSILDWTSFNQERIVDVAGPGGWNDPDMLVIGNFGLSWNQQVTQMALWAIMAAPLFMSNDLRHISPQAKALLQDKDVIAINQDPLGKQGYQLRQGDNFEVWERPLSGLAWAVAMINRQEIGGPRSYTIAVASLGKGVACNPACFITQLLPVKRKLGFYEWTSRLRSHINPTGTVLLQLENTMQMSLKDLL
PNC inhibitor: perinucleolar compartment assembly inhibition | PC3M PTB-GFP, PNC prevalence imaging, 16 h; active compounds read low | activity change (PNC), negative = inhibition, % at 10 µM | hit rate 3.1% among 140,000;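 active = readout at or below -70, meaning at least 70% loss of cells showing the perinucleolar compartment, a nuclear body marking cancer cells; inconclusive = readout between -30 and a set limit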
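Compounds are pinned in duplicate onto adhered PC3M cells stably expressing GFP-tagged PTB and incubated 16 h at 37 C. Cells are then fixed, nuclei stained with Hoechst, and PNC-positive cells counted.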
ALOX12 inhib: blocks human 12-lipoxygenase activity | hit rate 0.12% among 150,000 | Potency, µM (series often up to 57.1 µM), actives largely listed as inhibitors | P18054 | purified 12-hLO, xylenol orange hydroperoxide absorbance; also: nearly all actives have a fitted effect of over 55% in size
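Purified human 12hLO (150 nM), preincubated 15 min with compound, then 40 uM arachidonic acid for 30 min, room temperature, Hepes pH 7.0 with 0.01% Triton X-100. Hydroperoxide detected by ferrous iron/xylenol orange; 573/405 nm absorbance ratio gives reaction progress.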
Each line names hits and unclear results; the compound was inactive in the other large screens; ! = not confirmed by another sample. Unless noted, calls follow the shape of the dose curve; as a rule, active = well fitted curve in the direction sought with a large enough effect; inconclusive = small, poorly fitted or top-dose-only effect, or another doubt; inactive = no such curve, though single readings can be large; an effect the other way counts as inactive or inconclusive.

C=CCn1c(=S)[nH]c2scc(-c3cccs3)c2c1=O	ALDH1A1 block 12.6µM (no result: HPGD inh, PNC inhibitor, ALOX12 inhib)
COC(=O)c1ccc(CNC(=O)c2ccc(COc3ccccc3)cc2)cc1	PNC inhibitor -100.0
O=C(C1Cc2ccccc2O1)N1CCCCC1 (stereo not given)	HPGD inh 25µM
O=C(OCC(=O)N1CCN(C(=O)c2ccco2)CC1)c1sc2cc(F)ccc2c1Cl	ALDH1A1 block 28µM
Cc1nn(-c2ccccc2)c2c1C(c1ccccc1)C(C#N)=C(N)O2 (stereo not given)	ALDH1A1 block 3.5µM, HPGD inh 32µM
Cc1ccc(S(=O)(=O)N(C)C)cc1NC(=S)N1CCc2ccccc21	ALDH1A1 block 25µM (no result: HPGD inh, PNC inhibitor, ALOX12 inhib)
COC(=O)C/C=C\[C@@H](C)[C@H]1C=C[C@H](O)[C@@H](CO)O1	none (no result: HPGD inh, GLA inh pH 4.5, PNC inhibitor, ALOX12 inhib)
Cc1cc(=O)[nH]c(N2CCc3ccccc3C2)n1	none
O=C(CCN1C(=O)c2ccccc2C1=O)Nc1sc2c(c1C(=O)NCc1ccco1)CCCC2	ALDH1A1 block inconclusive, PNC inhibitor -114
Cc1ccc(-c2c(C#N)c(N)nc3c2CCCC3)o1	ALDH1A1 block inconclusive (no result: HPGD inh, PNC inhibitor, ALOX12 inhib)
CCOC(=O)C1=C(c2ccccc2)NC(=O)NC1c1ccc(N(C)C)cc1 (stereo not given)	ALDH1A1 block 14µM, PNC inhibitor -100
CCC(Sc1nnnn1-c1ccccc1)C(=O)Nc1nc2ccccc2s1 (stereo not given)	ALDH1A1 block inconclusive, PNC inhibitor -100
CCc1cc2c(c(CC)n1)CCC(=O)N2Cc1ccc(-c2ccccc2-c2nn[nH]n2)cc1	none (no result: PNC inhibitor)
CCN(CC)C(=O)CC(c1ccc(OC)cc1)c1c(OC)cc(OC)c2c(-c3ccccc3)cc(=O)oc12 (stereo not given)	none (no result: ALDH1A1 block, HPGD inh, GLA inh pH 4.5, PNC inhibitor, ALOX12 inhib)
O=C(NNc1cc(Br)c(O)c(Br)c1)c1ccccc1	ALDH1A1 block 18µM (no result: HPGD inh, PNC inhibitor, ALOX12 inhib)
O=C(Nc1nc(N2C(=O)c3ccccc3C2=O)n(-c2ccccc2)n1)c1ccc(F)cc1	ALDH1A1 block 20µM, aGal spleen mod inconclusive
CCCC(=O)O[C@]1(C(=O)CO)CCC2[C@@H]3CCC4=CC(=O)CC[C@]4(C)C3C(O)C[C@]21C (stereo not given in full)	none (no result: PNC inhibitor)
CN1CCN(c2cnn(-c3ccccc3)c(=O)c2Br)CC1	none (no result: HPGD inh, PNC inhibitor, ALOX12 inhib)
c1ccc(CNc2ncnc3c2cnn3-c2ccccc2)cc1	none (no result: HPGD inh)
CC(Nc1cc(N2CCN(C(=O)C(C)(C)C)CC2)ccc1[N+](=O)[O-])c1ccccc1 (stereo not given)	ALDH1A1 block inconclusive
O=C(NNC(=S)Nc1ccccc1)Nc1ccccc1	ALDH1A1 block 14µM (no result: HPGD inh, PNC inhibitor, ALOX12 inhib)
COC(=O)C1=C(C)NC(=S)NC1c1sccc1C (stereo not given)	ALDH1A1 block 11µM (no result: HPGD inh, PNC inhibitor, ALOX12 inhib)
CC(=O)c1cc(F)c(N2CCN(C(=O)C(C)(C)C)CC2)cc1C	ALDH1A1 block 16µM
Cc1ccc2c(c1)c(N=NC(N)=S)c(O)n2Cc1ccccc1	ALDH1A1 block 0.63µM
CN1OC2C(=O)N(c3ccccc3)C(=O)C2C1c1ccc(F)cc1 (stereo not given)	ALDH1A1 block 8.91µM (no result: HPGD inh)
C[C@H](NC(=O)Nc1cccc(Br)c1)C(=O)O	none (no result: ALDH1A1 block, HPGD inh, PNC inhibitor, ALOX12 inhib)
O=Cc1cn(-c2ccccc2)nc1-c1ccncc1	ALDH1A1 block 2.5µM (no result: HPGD inh, PNC inhibitor, ALOX12 inhib)
CC[N+](C)(CC)CC(=O)Nc1c(C)cccc1C	none (no result: PNC inhibitor)
CCCCNC(=O)c1cc2c(=O)n3cccc(C)c3nc2n1C	ALDH1A1 block inconclusive, HPGD inh inconclusive
CCN(CC(=O)NCc1cccs1)c1ccc(S(=O)(=O)N2CCN(C)CC2)cn1	ALDH1A1 block inconclusive (no result: HPGD inh, PNC inhibitor, ALOX12 inhib)
O=C1C2ON(c3ccccc3)C(c3ccccc3F)C2C(=O)N1c1ccccc1 (stereo not given)	none
O=c1[nH]c(-c2ccccn2)nc2ccccc12	ALDH1A1 block inconclusive, PNC inhibitor inconclusive (no result: HPGD inh)
O=[N+]([O-])c1ccc2[nH]c(O)c(N=NC3CCS(=O)(=O)C3)c2c1 (stereo not given)	none (no result: ALDH1A1 block, HPGD inh, PNC inhibitor, ALOX12 inhib)
CCN(CC)CC(=O)Nc1ccc(C)cc1Br	ALDH1A1 block 12.6µM, HPGD inh 15.8µM
Cc1nc2cc(N3CCN(C)CC3)c(NC(=O)Cc3ccccc3)cc2c(=O)n1Cc1ccccc1	ALDH1A1 block 18µM (no result: HPGD inh)

Screening results (PubChem BioAssay)
